# Laboratory results: PubChem BioAssay (NCATS)
# “And” between values parts separate entries of the source, which are not always exact repeats. Identical values can stand only once. Records with an inconclusive call do not appear. A call without a number means that no potency is given here. A number with no mark means an inactive call. The source made the active and inactive calls. Unless noted, the call rests on the fitted dose curve; in most records, active means well fitted curve in the direction sought with a large enough effect; inconclusive means small, poorly fitted or top-dose-only effect, or another doubt; inactive means no such curve, though single readings can be large; an effect the other way counts as inactive or inconclusive.
# Assays:
# [1] = target: Cellular tumor antigen p53 (Homo sapiens) (UniProt P04637); test: Primary qHTS for small molecule compounds that upregulate eGFP-tagged delta133p53alpha (in N-terminal) cells. (AID 2060322); conditions: NCI-H358 eGFP-delta133p53alpha fluorescence, 24 h; activation: hits give high values; further: nearly all actives have a fitted effect of over 75% in size; further: potency means the concentration at half of the fitted maximal effect;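 on activation: cells pre-induced with doxycycline then dosed without doxycycline; series mostly up to about 56 µM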
# Procedure, shortened: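 NCI-H358 cells pre-induced 24 h with 10 ng/ml doxycycline for eGFP-delta133p53alpha, plated dox-free and exposed 24 h at 37C to titrated compounds. Fixed, Hoechst-stained; gated GFP peak intensity by laser scanning cytometry, normalized to DMSO (0%) and 57.5 uM 5-azacytidine (100%).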
# [2] = target: Cellular tumor antigen p53 (Homo sapiens) (UniProt P04637); test: Primary qHTS for small molecule compounds that upregulate eGFP-tagged delta133p53alpha (in C-terminal) cells. (AID 2060324)
# Procedure, shortened: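 Doxycycline (100 ng/ml, 24 h) first induced the eGFP fusion in NCI-H358 C-terminal-tag cells. Washed-out cells then received titrated compounds for 24 h at 37 °C before paraformaldehyde fixation, Hoechst staining and cytometric GFP quantification.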
# [3] = target: Aldehyde dehydrogenase, mitochondrial (Homo sapiens) (UniProt P05091); test: qHTS for Inhibitors of the Aldehyde Dehydrogenase Family (ALDH2) Validation screens (AID 2061302; active means well fitted inhibition curve with a large enough effect; title and protocol of this record describe different tests)
# [4] = qHTS for Inhibitors of the Aldehyde Dehydrogenase Family (ALDH1A2, ALDH1A3, ALDH2, ALDH3A1) (AID 2061307); further: nearly all actives have a fitted effect of over 50% in size
# [5] = target: Retinaldehyde dehydrogenase 3 (Homo sapiens) (UniProt P47895); test: qHTS for Inhibitors of the Aldehyde Dehydrogenase Family (ALDH1A3) Confirmatory screens (AID 2061311); further: nearly all actives have a fitted effect of over 60% in size; further: potency means the concentration at half of the fitted maximal effect
# [6] = target: Retinal dehydrogenase 2 (Homo sapiens) (UniProt O94788); test: qHTS for Inhibitors of the Aldehyde Dehydrogenase Family (ALDH1A2) Confirmation screens (AID 2061314); further: nearly all actives have a fitted effect of over 65% in size; further: potency means the concentration at half of the fitted maximal effect
# [7] = target: Aldehyde dehydrogenase, mitochondrial (Homo sapiens) (UniProt P05091); test: qHTS for Inhibitors of the Aldehyde Dehydrogenase Family (ALDH2) Primary screen (AID 2061308); further: nearly all actives have a fitted effect of over 55% in size
# [8] = target: Retinaldehyde dehydrogenase 3 (Homo sapiens) (UniProt P47895); test: qHTS for Inhibitors of the Aldehyde Dehydrogenase Family (ALDH1A3) Validation screen (AID 2061312); further: nearly all actives have a fitted effect of over 45% in size; further: potency means the concentration at half of the fitted maximal effect
# [9] = target: Retinaldehyde dehydrogenase 3 (Homo sapiens) (UniProt P47895); test: qHTS for Inhibitors of the Aldehyde Dehydrogenase Family (ALDH1A3) Primary screen (AID 2061315)
# [10] = target: Aldehyde dehydrogenase, mitochondrial (Homo sapiens) (UniProt P05091); test: qHTS for Inhibitors of the Aldehyde Dehydrogenase Family (ALDH2) Confirmatory screens (AID 2061303; active means well fitted inhibition curve with a large enough effect; title and protocol of this record describe different tests; further: nearly all actives have a fitted effect of over 45% in size)
# [11] = target: Aldehyde dehydrogenase 1A1 (Homo sapiens) (UniProt P00352); test: qHTS for Inhibitors of the Aldehyde Dehydrogenase Family (ALDH1A1) Confirmatory screens (AID 2061316); further: nearly all actives have a fitted effect of over 65% in size; further: potency means the concentration at half of the fitted maximal effect
# [12] = BET inhibitor-based combinations targeting novel dependencies in MECOM-rearranged (r) AML: SET-2 cell line (AID 2202231); conditions: SET-2 AML cells viability, CellTiter-Glo luminescence, 48 h; viability: hits give low values, concentration not given here; further: potency means the concentration at half of the fitted maximal effect; nearly all actives have a fitted effect of over 35% in size
# Procedure, shortened: (§1)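 Luminescent ATP readout (CellTiter-Glo) after 48 hr drug exposure gives viability. Curves span 11 concentrations and are normalized to DMSO and empty wells. Activity is reported as area under the curve and its Z-transform within each cell line.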
# [13] = BET inhibitor-based combinations targeting novel dependencies in MECOM-rearranged (r) AML: OCI-AML3 cell line (AID 2202232); conditions: Potency: OCI-AML3 viability; further: potency means the concentration at half of the fitted maximal effect; nearly all actives have a fitted effect of over 35% in size
# Procedure, shortened: as §1
# [14] = BET inhibitor-based combinations targeting novel dependencies in MECOM-rearranged (r) AML: MV-4-11 cell line (AID 2202233); further: potency means the concentration at half of the fitted maximal effect; nearly all actives have a fitted effect of over 45% in size
# Procedure, shortened: (§2)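 Luminescent ATP readout (CellTiter-Glo, 15 min at room temperature) after 48 hr drug exposure gave viability. Dose-response curves, normalized to DMSO and empty-well controls, were summarized as area under the curve and its mean-centred Z-score.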
# [15] = BET inhibitor-based combinations targeting novel dependencies in MECOM-rearranged (r) AML: UCSD-AML1 cell line (AID 2202235); further: potency means the concentration at half of the fitted maximal effect; nearly all actives have a fitted effect of over 40% in size
# Procedure, shortened: as §2
# [16] = BET inhibitor-based combinations targeting novel dependencies in MECOM-rearranged (r) AML: AML-191 cell line (AID 2202236; further: potency means the concentration at half of the fitted maximal effect; nearly all actives have a fitted effect of over 35% in size)
# Procedure, shortened: as §1
# [17] = BET inhibitor-based combinations targeting novel dependencies in MECOM-rearranged (r) AML: AML-194 cell line (AID 2202237; further: potency means the concentration at half of the fitted maximal effect; nearly all actives have a fitted effect of over 40% in size)
# Procedure, shortened: as §1
# Chain of Cellular tumor antigen p53 (Homo sapiens) (P04637 whole entry, looked up, the tested form may be a part): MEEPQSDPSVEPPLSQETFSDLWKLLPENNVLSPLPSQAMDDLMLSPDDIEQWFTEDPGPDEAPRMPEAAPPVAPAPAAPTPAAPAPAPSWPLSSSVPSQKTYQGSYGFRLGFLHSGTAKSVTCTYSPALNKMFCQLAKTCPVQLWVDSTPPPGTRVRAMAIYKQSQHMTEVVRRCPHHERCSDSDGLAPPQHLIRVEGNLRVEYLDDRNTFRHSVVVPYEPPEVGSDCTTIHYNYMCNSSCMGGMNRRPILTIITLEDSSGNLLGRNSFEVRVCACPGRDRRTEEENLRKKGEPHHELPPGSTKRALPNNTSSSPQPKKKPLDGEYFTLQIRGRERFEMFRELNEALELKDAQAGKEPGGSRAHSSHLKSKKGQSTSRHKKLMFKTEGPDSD
smiles,measurement,setting,value
COc1cc2c(CCNC(C)=O)c[nH]c2cc1Cl,activation,[1],-18.2%
same,Potency,[2],inactive
same,Potency,[3],inactive
same,Potency,[4],inactive
same,Potency,[5],inactive
same,Potency,[6],inactive
COc1ccc(/C=C/c2nc(NCCCN(C)C)c3ccccc3n2)cc1,activation,[1],-29.6%
same,Potency,[2],inactive
same,Potency,[3],inactive
same,Potency,[4],inactive
Clc1ccc2c(c1)N=C(N1CCNCC1)c1ccccc1N2,activation,[1],11.7% and 30.8%
same,Potency,[2],inactive
same,Potency,[3],inactive
same,Potency,[7],inactive
same,Potency,[8],inactive
same,Potency,[9],inactive
N=C(N)c1ccc(N)cc1,activation,[1],-28.3%
same,Potency,[2],inactive
same,Potency,[3],inactive
same,Potency,[10],inactive
same,Potency,[4],inactive
same,Potency,[6],inactive
CCN1CCC[C@H]1CNC(=O)c1cc(S(N)(=O)=O)ccc1OC,activation,[1],-14.2% and 19% and 1.55%
same,Potency,[2],inactive
same,Potency,[3],inactive
same,Potency,[7],inactive
same,Potency,[8],inactive
same,Potency,[9],inactive
COc1ccc(Cl)cc1C(=O)NCCc1ccc(S(=O)(=O)NC(=O)NC2CCCCC2)cc1,activation,[1],3.95% and -3.34% and -19.4%
same,Potency,[2],inactive
same,Potency,[3],inactive
same,Potency,[7],inactive
same,Potency,[8],inactive
same,Potency,[9],inactive
NC(=O)c1cc[n+](CC2=C(C(=O)O)N3C(=O)[C@@H](NC(=O)[C@@H](c4ccccc4)S(=O)(=O)[O-])[C@H]3SC2)cc1,activation,[1],-28.8%
same,Potency,[2],inactive
same,Potency,[3],inactive
same,Potency,[4],inactive
same,Potency,[5],inactive
same,Potency,[6],inactive
COc1ccccc1N1CCN(CCCNc2cc(=O)n(C)c(=O)n2C)CC1,activation,[1],16.7% and -11.6% and 14.7%
same,Potency,[2],inactive
same,Potency,[3],inactive
same,Potency,[7],inactive
same,Potency,[8],inactive
same,Potency,[9],inactive
O=C(O)c1cc(=O)c2c(Cl)cc(Cl)cc2[nH]1,activation,[1],-19.2%
same,Potency,[2],inactive
same,Potency,[3],inactive
same,Potency,[4],inactive
same,Potency,[11],inactive
CCOC(=O)N1CCN(/[N+]([O-])=N/Oc2ccc([N+](=O)[O-])cc2[N+](=O)[O-])CC1,Potency,[1],4.78 µM (active)
same,Potency,[2],inactive
same,Potency,[3],inactive
same,Potency,[10],inactive
same,Potency,[5],14.2 µM (active)
same,Potency,[6],2.25 µM (active)
same,Potency,[12],4.68 µM (active)
same,Potency,[13],2.95 µM (active)
same,Potency,[14],1.86 µM (active)
same,Potency,[15],2.95 µM (active)
same,Potency,[16],2.09 µM (active)
same,Potency,[17],2.95 µM (active)
CCCCN(CC)c1nc(C)nc2c1c(C)cn2-c1c(C)cc(C)cc1C,activation,[1],34.4% and -11%
same,Potency,[2],inactive
same,Potency,[3],inactive
same,Potency,[4],inactive
same,Potency,[7],inactive
same,Potency,[8],1.26 µM (active) and 12.6 µM (active)
same,Potency,[9],inactive
CCNc1nc2c(ncn2[C@H]2C[C@H](O)[C@@H](CO)O2)c(=O)[nH]1,activation,[1],9.4% and 5.67%
same,Potency,[2],inactive
same,Potency,[3],inactive
same,Potency,[7],inactive
same,Potency,[8],inactive
same,Potency,[9],inactive
Cc1cc(Cn2cnc3c2C[C@@H](C(=O)O)N(C(=O)C(c2ccccc2)c2ccccc2)C3)ccc1N,activation,[1],-13.9%
same,Potency,[2],inactive
same,Potency,[3],inactive
same,Potency,[10],inactive
same,Potency,[6],inactive
NC(=S)c1ccc[n+]([C@@H]2O[C@@H](COP(=O)([O-])OP(=O)(O)OC[C@H]3O[C@@H](n4cnc5c(N)ncnc54)[C@H](OP(=O)(O)O)[C@@H]3O)C(O)C2O)c1 (stereo partly drawn),activation,[1],-2.21%
same,Potency,[2],inactive
same,Potency,[3],inactive
same,Potency,[10],inactive
same,Potency,[4],20.1 µM (active)
same,Potency,[11],25.2 µM (active)
Nc1ncnc2c1c(-c1ccc(Oc3ccccc3)cc1)cn2C1CCCC1,activation,[1],-45.6%
same,Potency,[2],inactive
same,Potency,[3],inactive
same,Potency,[7],inactive
same,Potency,[8],inactive
same,Potency,[9],inactive
CN(C)CCCC1(c2ccc(F)cc2)OCc2cc(C#N)ccc21 (stereo not drawn),activation,[1],2.08% and 5.36% and -45.1%
same,Potency,[2],inactive
same,Potency,[3],inactive
same,Potency,[7],inactive
same,Potency,[8],inactive
same,Potency,[9],inactive
CCN(CC)CCNC(=O)c1cc(Cl)c(N)cc1OC,activation,[1],-1.69% and -0.477% and 10.5%
same,Potency,[2],inactive
same,Potency,[3],inactive
same,Potency,[7],inactive
same,Potency,[8],inactive
same,Potency,[9],inactive
CCCNC(=O)NS(=O)(=O)c1ccc(Cl)cc1,activation,[1],-9.6% and 2.39% and -46.5%
same,Potency,[2],inactive
same,Potency,[3],inactive
same,Potency,[7],inactive
same,Potency,[8],inactive
same,Potency,[9],inactive
O=C(O)/C(=C/c1c(C(=O)O)[nH]c2cc(Cl)cc(Cl)c12)c1ccccc1,activation,[1],12.5%
same,Potency,[2],inactive
same,Potency,[3],inactive
same,Potency,[4],11.3 µM (active)
same,Potency,[5],inactive
same,Potency,[8],inactive
CC(C(O)c1ccc(O)cc1)N1CCC(Cc2ccccc2)CC1 (stereo not drawn),activation,[1],-5.02% and -1% and -19.5%
same,Potency,[2],inactive
same,Potency,[3],inactive
same,Potency,[7],inactive
same,Potency,[8],inactive
same,Potency,[9],inactive
